Most compounds without a hit are left out; they make up all but 19% or so of the library.
Giardia kill = Giardia lamblia killing; Giardia lamblia trophozoite viability; AID 540267; activity change, % at 7.66 µM, hits read low; hit rate 0.15% among 340,000; in the data active means activity change below about -80%; inconclusive means between about -30% and that limit;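 further: parasites exposed to compound for two days anaerobically before the ATP read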
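Viability, read as ATP luminescence: trophozoites at 100 cells/well, compound added, 48 hrs anaerobic at 37 deg C, then 15-30 min room-temperature development before reading.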
ELG1 repair inh = inhibitors of ELG1-dependent DNA repair in HEK293T cells; HEK293T ELG1-luciferase reporter, luminescence, 16 h; DNA damage induced by 5-fluorouridine; Potency, µM (highest dose often 46.1 µM), without a hit: at the top dose activity change, negative = inhibition, usual class: inhibitors; hit rate 2.3% among 330,000; AID 504467; further: potency means the concentration at half of the fitted maximal effect; nearly all actives have a fitted effect of over 55% in size
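Luminescence from the luciferase reporter, measured 30 min after ONE-Glo reagent at room temperature, was the read-out. Beforehand, 2,000 cells per well were exposed for 16 hr at 37 °C to 5-fluorouridine together with compound or vehicle.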
IL-1B inflam inh = inflammasome signaling inhibition, IL-1 beta readout | THP-1 LPS/ATP IL-1B secretion, AlphaLISA, 16 h; hits give low values | hit rate 4.7% among 360,000 | activity change, % at 57.5 µM | AID 743279; in the data active means activity change below about -50%; inconclusive means mostly about -30% to -49%
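THP-1 cells pretreated 1 hr with compounds (up to 57.5 uM final), then stimulated with LPS (250 ng/mL final) plus ATP (1.25 mM final); secreted IL-1B measured by AlphaLISA after 16 hr, decreased signal indicating inhibition.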
TDP1 inh = blocks human tyrosyl-DNA phosphodiesterase 1; Q9NUW8; recombinant TDP1, AlphaScreen DNA substrate cleavage; Potency, µM (top dose mostly 130 µM), for inactives: at the top dose activity change, negative = inhibition, hits mostly inhibitors; hit rate 0.28% among 350,000; further: potency means the concentration at half of the fitted maximal effect; nearly all actives have a fitted effect of over 40% in size
Target sequence (Q9NUW8 whole entry, looked up): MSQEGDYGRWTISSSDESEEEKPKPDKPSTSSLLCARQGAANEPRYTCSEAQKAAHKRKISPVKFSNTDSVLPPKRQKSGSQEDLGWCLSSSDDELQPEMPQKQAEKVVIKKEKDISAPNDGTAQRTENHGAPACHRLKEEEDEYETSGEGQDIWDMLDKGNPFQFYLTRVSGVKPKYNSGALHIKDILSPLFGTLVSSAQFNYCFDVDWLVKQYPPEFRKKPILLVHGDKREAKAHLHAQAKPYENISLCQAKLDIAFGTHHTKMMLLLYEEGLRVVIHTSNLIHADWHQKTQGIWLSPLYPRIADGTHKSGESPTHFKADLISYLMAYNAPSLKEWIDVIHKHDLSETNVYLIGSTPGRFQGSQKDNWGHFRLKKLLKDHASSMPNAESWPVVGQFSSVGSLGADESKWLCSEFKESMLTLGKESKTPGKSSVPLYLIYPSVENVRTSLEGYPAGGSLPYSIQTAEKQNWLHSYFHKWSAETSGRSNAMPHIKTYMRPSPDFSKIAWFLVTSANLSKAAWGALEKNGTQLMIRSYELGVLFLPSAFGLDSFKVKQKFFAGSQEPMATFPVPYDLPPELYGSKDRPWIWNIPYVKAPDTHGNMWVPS
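Enzyme-compound mixtures sat 15 min at room temperature, followed by a 5 min reaction with 15 nM final substrate and 10 min with AlphaScreen beads. Recombinant human Tdp1 was used at 1 nM final.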
DT40 TDP1 CPT = growth inhibition of DT40 Tdp1-/-;hTDP1 cells with camptothecin (screen for TDP1 inhibitors) | Potency, µM (highest dose often 46.2 µM), without a hit: at the top dose activity change, negative = growth inhibition, usual class: inhibitors | chicken DT40 Tdp1-/-;hTDP1 cells + 20 nM CPT, ATP luminescence, 48 h | AID 686979 | hit rate 12% among 420,000; further: potency means the concentration at half of the fitted maximal effect; nearly all actives have a fitted effect of over 55% in size
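Chicken DT40 Tdp1-/- cells stably complemented with human TDP1 were seeded at 400 cells/well in medium containing 20 nM camptothecin, exposed to pin-transferred compounds, and grown at 37 °C for at least 48 hr. Viability was read as ATP luminescence.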
TDP1 cell noCPT = qHTS for Inhibitors of human tyrosyl-DNA phosphodiesterase 1 (TDP1): qHTS in cells in absence of CPT | DT40 Tdp1-/- hTDP1 cells, no CPT, ATP luminescence, 48 h | Potency, µM (doses to about 46.2 µM), for inactives: top-dose activity change, negative = growth inhibition, most hits filed as inhibitors | hit rate 15% among 420,000 | AID 686978, 2013; further: potency means the concentration at half of the fitted maximal effect; nearly all actives have a fitted effect of over 55% in size
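Compound effects on proliferation are scored in DT40 Tdp1-/-;hTDP1 cells in the absence of CPT. ATP levels (CellTiter-Glo luminescence) are recorded after a ≥48 hr, 37 °C incubation.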
Numbers without * were called inactive; u = inconclusive; x = no result shown; [ ] = another dose, or the depositor's remark. Unless noted, the call rests on the fitted dose curve; in most records, active means well fitted curve in the direction sought with a large enough effect; inconclusive means small, poorly fitted or top-dose-only effect, or another doubt; inactive means no such curve, though single readings can be large; an effect the other way counts as inactive or inconclusive. On the % scale 0 is the no-effect control and ±100 the full control effect.

SMILES	Giardia kill	ELG1 repair inh	IL-1B inflam inh	TDP1 inh	DT40 TDP1 CPT	TDP1 cell noCPT
Cc1ccc(C(=O)Nc2ccc(Cl)c(-c3nc4ncccc4o3)c2)c(C)c1	x	x	x	1%	u	u
Cc1ccc(NC(=O)c2nnn(-c3ccc4c(c3)OCCO4)c2N)cc1	-16	u	-90*	1%	u	u
CCC(C)Nc1sc(S(=O)(=O)CC)nc1S(=O)(=O)c1ccc(C)cc1 (stereo not given)	x	x	x	5%	-10%	-8%
CCN(CC)S(=O)(=O)c1ccc(N2CCN(S(=O)(=O)c3ccc4c(c3)OCCO4)CC2)nc1	-2	9.2µM*	-11	2%	21µM*	u
COc1ccc(CN(C)C(=O)c2ccc(Oc3ccccc3)cc2)cc1F	2	u	-74*	-14%	-27%	u
CCc1ccc(C(=O)c2cn(CC(=O)Nc3ccc4c(c3)OCO4)c3ccc(Cl)cc3c2=O)cc1	x	x	x	4%	u	u
CCc1nc(SCC(=O)N2CCC(C)CC2)c2c(=O)n(C)c(=O)n(C)c2n1	2	21µM*	27	0%	u	26µM*
Cc1ccc(N=Nc2c(N)nn(-c3ccccc3)c2N)cc1	22	u	0	10%	3.7µM*	4.6µM*
CCOC(=O)C(NC(=O)c1ccccc1)(OCc1ccccc1)C(F)(F)F (stereo not given)	-15	13%	5	0%	-16%	u
Cn1nc(C(=O)Nc2ccccc2C#N)c2c1-c1ccccc1SC2	x	x	x	11%	-15%	22%
CCN(CC)c1ccc(NC(=O)Nc2ccc(C(C)=O)cc2)cc1	23	25%	-12	6%	-30%	u
Cc1c(CC(=O)N2CCN(C(=O)C3COc4ccccc4O3)CC2)c(=O)oc2cc(O)cc(O)c12 (stereo not given)	u	u	-11	4%	3%	-5%
COC(/C(=N/O)c1ccc(Cl)cc1)c1ccccc1 (stereo not given)	-3	u	-15	x	u	23µM*
Fc1ccc(Nc2ccc(-c3ccc(F)cc3)nn2)cc1	5	u	-27	0%	-6%	u
COc1ccc(Cl)cc1-c1n[nH]c(=S)n1C	-4	-21%	19	9%	-8%	-16%
O=C(Nc1ccccc1)c1cccc(Cn2cc(C(F)(F)F)ccc2=O)c1	22	2%	-4	3%	u	21µM*
COc1ccccc1CNC(=O)CN1C(=O)CCc2cc(S(=O)(=O)N3CCCCC3)ccc21	x	x	x	-4%	u	u
CC(=O)Nc1ccccc1OCC(=O)NCCc1ccc(Cl)cc1Cl	16	u	8	-3%	u	u
COc1ccccc1Cc1c(-c2ccccc2)nc2ccc(Cl)cn12	x	x	28	x	u	u
CNC(=O)CCn1nc(-c2ccc(C)cc2)c2ccccc2c1=O	-5	27%	16	x	0%	-16%
Cc1ccc(-c2nc3ccc(Cl)cn3c2Nc2ccc3c(c2)OCCO3)o1	x	x	x	9%	21µM*	16µM*
COc1ccc(-c2noc(Cn3c(=O)c4ccccc4n(CC(=O)Nc4cccc(C(F)(F)F)c4)c3=O)n2)cc1	x	x	x	3%	u	16µM*
O=C(C1CC1)N1CCc2cc(Br)cc(S(=O)(=O)Nc3ccc(C(F)(F)F)cc3)c21	x	x	x	6%	18µM*	16µM*
Cc1cc(C)c2nc(N(CCCN(C)C)C(=O)c3ccc(S(=O)(=O)N4CCCCCC4)cc3)sc2c1	7	u	-96*	2%	u	u
CCCCC(O)(c1ccc(CC)cc1)C(CN1CCOCC1)c1ccccc1 (stereo not given)	-5	u	-54*	x	u	u
SMILES	Giardia kill	ELG1 repair inh	IL-1B inflam inh	TDP1 inh	DT40 TDP1 CPT	TDP1 cell noCPT
Cc1cc(NC(=O)CN2C(=O)[C@@H]3[C@H](C2=O)[C@@H]2C[C@H]3C(Br)C2Br)no1 (stereo not given in full)	1	19%	22	7%	-7%	-10%
O=S(=O)(c1cccc(F)c1)N1CCc2sccc2C1c1ccc(OC(F)(F)F)cc1 (stereo not given)	-6	u	7	4%	u	15µM*
COc1ccc2c(c1OC)C(=O)N1N=C(c3ccc(-c4ccccc4)cc3)CC21 (stereo not given)	u	-12%	-3	1%	-16%	u
CN1C/C(=C/c2ccncc2)C(=O)/C(=C/c2ccncc2)C1	10	u	3	12%	u	-29%
COc1ccc(C)cc1NC(=O)CSc1nc(=O)n(Cc2cccnc2)c2c1CCC2	x	x	x	8%	u	18µM*
O=C(Nc1cc(Oc2ccc(Cl)cc2)cc([N+](=O)[O-])c1)c1ccco1	-1	-2%	-8	5%	u	16µM*
c1ccc2c(c1)[nH]c1c(N3CCSCC3)ncnc12	2	0%	-8	1%	u	18µM*
CN(C)c1ccc(CNC(=O)C2CCN(Cc3cc4ccccc4n3Cc3ccccc3)CC2)cc1	x	x	x	13%	16µM*	13µM*
Cc1ccc(C)c(S(=O)(=O)N/N=C/c2ccc(N(C)C)cc2)c1	12	2%	11	8%	3%	-13%
Cc1ccc(CN2CCSc3ccc(C(=O)N4CCOCC4)cc32)cc1	-1	3%	-19	8%	u	-19%
Cc1ccc(C(=O)c2ccccc2C(=O)OCC(=O)Nc2cccc([N+](=O)[O-])c2)cc1	17	u	-5	6%	18µM*	u
Cc1nc2ccc(NS(=O)(=O)c3ccc(F)c(F)c3F)cc2s1	6	u	47	0%	u	u
CC(C)(C)c1ccc(OCCCC(=O)NNC(=O)c2ccccc2O)cc1	-25	2%	55	0%	u	18µM*
CCOc1ccccc1NC(=S)NC1CC2CCC1C2 (stereo not given)	0	u	12	x	u	21µM*
Cc1noc(C)c1COc1ccc(C(=O)N2CCN(c3ccccn3)CC2)cc1	4	0%	3	x	-2%	-5%
COc1ccc(C=O)cc1Cn1ccnc1C	-10	-6%	-8	-2%	-1%	9%
CCN(CC)C(=O)CC(c1cc(OC)c(OC)c(OC)c1)c1c(OC)cc(OC)c2ccc(=O)oc12 (stereo not given)	-14	19%	11	0%	u	-21%
CCCc1nn2c(=O)cc(COC(=O)c3cccc(NC(=O)COc4ccc(F)cc4)c3)nc2s1	x	x	x	-6%	1%	-11%
